# Measurements reported in the supplement of paper PMC4022240.
# ± gives the standard deviation.
# T1: HaloTag-ATRX ADD domain (163-292)
# T1 chain: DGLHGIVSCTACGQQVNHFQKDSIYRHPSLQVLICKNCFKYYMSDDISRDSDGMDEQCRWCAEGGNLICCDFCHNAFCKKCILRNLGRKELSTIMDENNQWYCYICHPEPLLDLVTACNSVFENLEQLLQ
# What was measured:
# Assay in all cases: peptide microarray binding signal (635 nm), min-max normalized on array (fraction of array maximum); higher = stronger binding
# [1] = biological target: T1, HaloTag-ATRX ADD domain (163-292)
# Summary of the method: (§1)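 Binding signal is the mean intensity of triplicate spots, min-max scaled within each library. Histone 13-mer peptide–cellulose conjugates were spotted in triplicate on nitrocellulose with a Cy3 tracer and blocked overnight at 4°C. Probing lasted 1 h at 4°C, either with biotin-labelled HaloTag reader fusions (10 nM to 1 μM) and streptavidin-Alexa Fluor 647 or with rabbit histone antibodies (1:10,000 to 1:2,000) and anti-rabbit Alexa 647. An Axon GenePix 4000B read signal at 635 nm and misprints at 532 nm.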
# [2] = biological target: HaloTag-ING2 PHD (mouse Ing2 200-280)
# Summary of the method: as §1
# [3] = biological target: anti-H3K4me3 antibody ab8580
# Summary of the method: as §1
# [4] = biological target: anti-H3K9me3 antibody ab8898
# Summary of the method: as §1
# [5] = peptide region: H4 16-28, peptide modifications: H4R19me2s H4K20me3, binder concentration: 1:2,000 dilution
# [6] = peptide region: H4 16-28, peptide modifications: H4R19me2s H4K20me3, binder concentration: 1:10,000 dilution
# [7] = peptide region: H4 38-50, peptide modifications: H4K44me3 H4R45me1, binder concentration: 1:2,000 dilution
# [8] = peptide region: H4 38-50, peptide modifications: H4K44me3 H4R45me1, binder concentration: 1:10,000 dilution
# [9] = peptide region: H4 38-50, peptide modifications: H4K44me2 H4R45me2a, binder concentration: 1:2,000 dilution
# [10] = peptide region: H4 38-50, peptide modifications: H4K44me2 H4R45me2a, binder concentration: 1:10,000 dilution
# [11] = peptide region: H4 38-50, peptide modifications: H4K44me2 H4R45me2s, binder concentration: 1:2,000 dilution
# [12] = peptide region: H4 38-50, peptide modifications: H4K44me2 H4R45me2s, binder concentration: 1:10,000 dilution
# [13] = peptide region: H4 16-28, peptide modifications: H4R23me1, binder concentration: 1:2,000 dilution
# [14] = peptide region: H4 16-28, peptide modifications: H4R23me2s, binder concentration: 1:2,000 dilution
binder,measurement,setting,value
KRHRKVLRDNIQG [H4 16-28 K R H Rme2s Kme3 V L R D N I Q G],peptide microarray binding signal,"[1]; peptide region: H4 16-28, peptide modifications: H4R19me2s H4K20me3, binder concentration: 50 nM",0.006019 ± 4.1e-05
same,peptide microarray binding signal,"[1]; peptide region: H4 16-28, peptide modifications: H4R19me2s H4K20me3, binder concentration: 500 nM",0.00524 ± 0.00012
same,peptide microarray binding signal,"[2]; peptide region: H4 16-28, peptide modifications: H4R19me2s H4K20me3, binder concentration: 10 nM",0.01444 ± 0.00013
same,peptide microarray binding signal,"[2]; peptide region: H4 16-28, peptide modifications: H4R19me2s H4K20me3, binder concentration: 100 nM",0.0125 ± 0.00075
same,peptide microarray binding signal,[3]; [5],0.0051 ± 0.00088
same,peptide microarray binding signal,[3]; [6],0.00451 ± 0.0013
same,peptide microarray binding signal,[4]; [5],0.00438 ± 0.0021
same,peptide microarray binding signal,[4]; [6],0.00663 ± 0.00022
ARRGGVKRISGLI [H4 38-50 A R R G G V Kme3 Rme I S G L I],peptide microarray binding signal,"[1]; peptide region: H4 38-50, peptide modifications: H4K44me3 H4R45me1, binder concentration: 50 nM",0.002821 ± 2.4e-05
same,peptide microarray binding signal,"[1]; peptide region: H4 38-50, peptide modifications: H4K44me3 H4R45me1, binder concentration: 500 nM",0.00524 ± 8.9e-05
same,peptide microarray binding signal,"[2]; peptide region: H4 38-50, peptide modifications: H4K44me3 H4R45me1, binder concentration: 10 nM",0.0104 ± 0.0012
same,peptide microarray binding signal,"[2]; peptide region: H4 38-50, peptide modifications: H4K44me3 H4R45me1, binder concentration: 100 nM",0.0257 ± 0.006
same,peptide microarray binding signal,[3]; [7],0.00143 ± 5.5e-05
same,peptide microarray binding signal,[3]; [8],0.001655 ± 1.6e-05
same,peptide microarray binding signal,[4]; [7],0.000951
same,peptide microarray binding signal,[4]; [8],0.000865 ± 9e-06
ARRGGVKRISGLI [H4 38-50 A R R G G V Kme2 Rme2a I S G L I],peptide microarray binding signal,"[1]; peptide region: H4 38-50, peptide modifications: H4K44me2 H4R45me2a, binder concentration: 50 nM",0.00665 ± 0.0002
same,peptide microarray binding signal,"[1]; peptide region: H4 38-50, peptide modifications: H4K44me2 H4R45me2a, binder concentration: 500 nM",0.00881 ± 0.00022
same,peptide microarray binding signal,"[2]; peptide region: H4 38-50, peptide modifications: H4K44me2 H4R45me2a, binder concentration: 10 nM",0.00859 ± 0.00016
same,peptide microarray binding signal,"[2]; peptide region: H4 38-50, peptide modifications: H4K44me2 H4R45me2a, binder concentration: 100 nM",0.0109 ± 0.00048
same,peptide microarray binding signal,[3]; [9],0.00187 ± 6e-05
same,peptide microarray binding signal,[3]; [10],0.00371 ± 0.00016
same,peptide microarray binding signal,[4]; [9],0.00208 ± 4.3e-05
same,peptide microarray binding signal,[4]; [10],0.00265 ± 9.3e-05
ARRGGVKRISGLI [H4 38-50 A R R G G V Kme2 Rme2s I S G L I],peptide microarray binding signal,"[1]; peptide region: H4 38-50, peptide modifications: H4K44me2 H4R45me2s, binder concentration: 50 nM",0.00586 ± 0.00025
same,peptide microarray binding signal,"[1]; peptide region: H4 38-50, peptide modifications: H4K44me2 H4R45me2s, binder concentration: 500 nM",0.0125 ± 0.00027
same,peptide microarray binding signal,"[2]; peptide region: H4 38-50, peptide modifications: H4K44me2 H4R45me2s, binder concentration: 10 nM",0.0175 ± 0.00042
same,peptide microarray binding signal,"[2]; peptide region: H4 38-50, peptide modifications: H4K44me2 H4R45me2s, binder concentration: 100 nM",0.0397 ± 0.019
same,peptide microarray binding signal,[3]; [11],0.00361 ± 0.00025
same,peptide microarray binding signal,[3]; [12],0.00611 ± 0.00033
same,peptide microarray binding signal,[4]; [11],0.0037 ± 0.00027
same,peptide microarray binding signal,[4]; [12],0.00484 ± 0.00089
KRHRKVLRDNIQG [H4 16-28 K R H R K V L Rme D N I Q G],peptide microarray binding signal,"[1]; peptide region: H4 16-28, peptide modifications: H4R23me1, binder concentration: 500 nM",0.000143 ± 4.6e-06
same,peptide microarray binding signal,"[2]; peptide region: H4 16-28, peptide modifications: H4R23me1, binder concentration: 100 nM",0.000354 ± 4.1e-06
same,peptide microarray binding signal,[3]; [13],0.000132 ± 1.5e-06
same,peptide microarray binding signal,[4]; [13],1.51e-05 ± 1.7e-07
KRHRKVLRDNIQG [H4 16-28 K R H R K V L Rme2s D N I Q G],peptide microarray binding signal,"[1]; peptide region: H4 16-28, peptide modifications: H4R23me2s, binder concentration: 500 nM",0.000333 ± 1.9e-05
same,peptide microarray binding signal,"[2]; peptide region: H4 16-28, peptide modifications: H4R23me2s, binder concentration: 100 nM",0.000354 ± 1.5e-05
same,peptide microarray binding signal,[3]; [14],0.000849 ± 0.00028
same,peptide microarray binding signal,[4]; [14],1.51e-05 ± 1.7e-07
